KCNH2 3.1 block = KCNH2 3.1 (human) potassium channel inhibition | U2OS KCNH2 3.1, thallium flux FluxOr; hits give low values | AID 720553 | 340,000 tested, 0.95% active | activity change, % (tested at about 1.8 µM);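 active = maximum activity change below -70%; inconclusive = maximum activity change from -70% to -50%; inactive = maximum activity change above -50%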;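 also: thallium influx rate constant from kinetic fluorescence after stimulation buffer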
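Channel expression came from 3.1 mutant virus (1.77 x 10^8 /mL) applied to suspended U2OS cells for 4 h. Flux was tracked with FluxOr dye plus Red40 quencher, and kinetic rate constants normalized to controls.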
KCNH2 WT inh = inhibitors of human wildtype KCNH2 potassium channel; U2OS, BacMam KCNH2, thallium flux FluxOr; hits give low values; activity change, % at 1.84 µM; 340,000 tested, 0.37% active;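 active = maximum activity change below -70%; inconclusive = maximum activity change between -70% and -50%; inactive = maximum activity change above -50%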
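U2OS cells were transduced with wild-type KCNH2 virus (2.03 x 10^8 / mL) for 4 h at room temperature, then cultured overnight at 37 C. Thallium flux was read with FluxOr dye. Rate constants were normalized to DMSO controls.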
GLP-1R inv ag = acts as inverse agonist at human GLP-1 receptor; Potency, µM (highest dose often 38.3 µM), hits mostly inhibitors; P43220; AID 624417; HEK293 GLP-1R CRE-luciferase, luminescence, 24 h; GLP-1R form is constitutively active; 410,000 tested, 1.6% active; also: nearly all actives have a fitted effect of over 55% in size
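Cells are plated, allowed 12 hours at 37 deg C, then treated with compounds for 24 hr before luciferase detection reagent is added and luminescence is read after 12 min at room temperature. The HEK293 line carries constitutively active GLP-1R with a cAMP-responsive reporter.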
GLS inh = inhibitors of human glutaminase (GLS); O94925; GLS enzymatic activity, qHTS titration; Potency, µM (titrated, usually from 45.5 µM), most hits filed as inhibitors; 410,000 tested, 0.21% active
Target sequence (O94925 whole entry, looked up): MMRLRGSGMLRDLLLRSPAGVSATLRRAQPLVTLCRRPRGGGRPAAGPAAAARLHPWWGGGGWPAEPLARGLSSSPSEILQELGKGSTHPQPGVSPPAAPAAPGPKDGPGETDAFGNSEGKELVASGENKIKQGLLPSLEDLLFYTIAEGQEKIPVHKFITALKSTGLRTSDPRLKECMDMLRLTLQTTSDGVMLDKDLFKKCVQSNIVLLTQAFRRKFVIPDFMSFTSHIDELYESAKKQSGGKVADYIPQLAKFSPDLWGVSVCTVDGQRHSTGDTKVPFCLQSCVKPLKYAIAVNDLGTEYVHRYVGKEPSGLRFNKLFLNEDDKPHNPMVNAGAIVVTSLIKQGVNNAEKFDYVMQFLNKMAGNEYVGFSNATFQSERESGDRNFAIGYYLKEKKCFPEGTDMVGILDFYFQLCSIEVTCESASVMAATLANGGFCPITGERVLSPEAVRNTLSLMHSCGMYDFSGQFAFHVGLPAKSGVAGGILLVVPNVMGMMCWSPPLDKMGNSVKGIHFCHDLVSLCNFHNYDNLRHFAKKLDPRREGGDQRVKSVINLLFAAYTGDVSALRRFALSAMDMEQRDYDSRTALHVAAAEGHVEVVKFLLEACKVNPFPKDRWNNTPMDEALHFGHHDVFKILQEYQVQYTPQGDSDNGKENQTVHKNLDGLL
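hKGA; 45 mM KH2PO4 pH 8.2 + 0.02% Tween-20; cpd via pin tool; 1 mM Gln soln; GluOx/HRP/Amplex Red; RT 30 min; fluor. t0 & final.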
GLP1R ag = agonists of human GLP-1 receptor | P43220 | HEK293 GLP-1R CRE-luciferase, luminescence, 4-6 h; cells express a hypersensitive GLP-1R form | Potency, µM (top dose mostly 45.6 µM), actives largely listed as activators | 380,000 tested, 0.007% active
GLP1R cytotox = cytotoxicity in counter-screen for GLP-1R inverse agonists | HEK293 cAMP-luciferase reporter cells, luminescence, 24 h | Potency, µM (top dose mostly 38.3 µM), hits mostly inhibitors | 410,000 tested, 0.13% active | AID 624418;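 also: loss of luciferase light is scored as toxicity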
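Quantitative HTS format, 1536 wells, 200 cells/uL seeded. Compounds: 23 nL, 24 h, 37 °C. Detection: luciferase reagent, luminescence at 12 min RT; decreased signal taken as cytotoxic.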
Hits are given with their value; . = inactive; ? = inconclusive; / = no result shown. Most compounds without a hit are left out; they make up all but 2.8% or so of the library. Unless noted, calls follow the shape of the dose curve; as a rule, active = well fitted curve in the direction sought with a large enough effect; inconclusive = small, poorly fitted or top-dose-only effect, or another doubt; inactive = no such curve, though single readings can be large; an effect the other way counts as inactive or inconclusive.

SMILES	KCNH2 3.1 block	KCNH2 WT inh	GLP-1R inv ag	GLS inh	GLP1R ag	GLP1R cytotox
O=C(CCNC(=O)c1ccc(Cl)cc1)Nc1cccc(S(=O)(=O)N2CCCCCC2)c1	.	.	12.6µM	.	.	.
COc1cc(/C=N/NC(=O)c2ccccn2)ccc1OC(=O)c1ccc(Br)cc1	.	.	.	.	.	.
CC(C)(C)c1cc(C(=O)NNc2ccc(OC(F)(F)F)cc2)n(Cc2ccccc2)n1	.	.	2.2µM	.	.	.
CNC(=S)N/N=C(\C)c1ccccc1	.	.	10µM	.	.	?
Cc1ccc2c(CN(C)Cc3ccc(Cl)cc3Cl)cc(=O)oc2c1	.	.	11µM	?	.	.
CCCCC[C@H]1CN(Cc2ccccc2)C(=O)[C@@H]1CC(=O)NCc1ccccc1	.	.	10µM	.	.	.
O=C(O)CN1C(=O)/C(=C/C=C/c2ccccc2)SC1=S	.	/	.	.	.	.
Cc1ccc(-n2cc(CN3CCC(CO)(Cc4cccc(C(F)(F)F)c4)CC3)cn2)cc1	-99	-84	?	.	.	?
O=C(CCC1CCCCC1)NCCN1C2=NC[C@H](Cc3ccccc3)N2C[C@H]1Cc1ccc(O)cc1	.	.	.	.	.	.
COc1ccc2c(c1)c(CCNNC(=O)C(C)(C)C)c(C)n2C(=O)c1ccc(Cl)cc1	.	.	10µM	.	.	?
Cc1ccc(C(CC(=O)N2CCNCC2)c2ccccc2)c(O)c1C (configuration not stated)	-107.4	.	?	.	.	.
CCOC(=O)c1ccc(NC(=O)CSc2nnc(-c3cccs3)n2CC)cc1	-92.5	.	.	.	.	.
Cc1cc(Nc2ccccc2)nc(NCc2ccccc2)n1	.	.	8.9µM	.	.	?
Cc1cc(C)n(-c2ccc(Cl)c(Cl)c2)n1	/	.	.	.	.	.
CCOc1ccccc1NC(=O)c1cc(S(=O)(=O)NC2CCCC2)ccc1F	/	/	6.31µM	.	/	.
COc1cc2nc(NCc3ccccc3)n3nc(-c4ccccc4)nc3c2cc1OC	/	/	.	.	/	.
Cc1ccc(S(=O)(=O)N2CCC[C@H]2C(=O)OCc2nc3ccccc3s2)cc1	.	.	.	.	.	.
COc1ccc2[nH]cc(CCNC(=O)COc3ccc4ccc(=O)oc4c3)c2c1	.	.	.	.	?	.
O=C(CCCN1CCN(c2ccc(F)cc2)CC1)NC1c2ccccc2CSc2ccccc21 (configuration not stated)	/	/	/	.	.	/
CCOC(=O)c1cnc(SCc2cccc(C)c2)nc1N	.	.	10µM	.	?	.
Cc1ccc(Nc2nc(-c3ccccc3)cs2)nc1	.	.	?	.	.	.
C#CC(=O)N(c1cccc(OC)c1)C(C(=O)NC1CCCC1)c1cccs1 (configuration not stated)	.	.	3.2µM	.	.	?
Cc1ccc(C)c(N2CCN(C(=O)c3cccn3-c3nnc(N4CCCCC4)s3)CC2)c1	/	/	?	.	/	.
Cc1ccc(NC(=S)Nc2ccccn2)c(C)c1	.	.	?	.	.	5µM
COc1ccc(OC)c(NC(=O)c2cccc(N3C(=O)C4C5C=CC(C6CC56)C4C3=O)c2)c1 (configuration not stated)	.	-167	?	.	.	.
SMILES	KCNH2 3.1 block	KCNH2 WT inh	GLP-1R inv ag	GLS inh	GLP1R ag	GLP1R cytotox
CC1(C(=O)Nc2ccc(Cl)c(Cl)c2)CCN1C(=O)CC1CCCC1 (configuration not stated)	/	/	14.1µM	.	.	.
O=S(=O)(Nc1cccc2c1CCCC2)c1ccc(Cl)cc1	-71	.	?	.	?	.
CC(=O)Nc1ccc(N(CC(O)Cn2c3ccccc3c3ccccc32)S(=O)(=O)c2ccc(C)cc2)cc1 (configuration not stated)	.	.	7.94µM	.	.	?
CN1CCN(C(=O)/C(=C/c2ccccc2F)NC(=O)c2ccccc2)CC1	.	.	.	.	.	.
COc1ccccc1N1C(=O)C2CC(C)=C(C)CC2C1=O (configuration not stated)	.	.	.	.	.	.
COc1cccc(N2CCN(C(=O)CN3CCSc4ccccc43)CC2)c1	/	/	?	.	.	.
Cc1ccc2nc(-c3ccsc3)c(NC3CCCC3)n2c1	.	.	.	1.6µM	.	.
COc1ccc(-c2cc(C)no2)cc1S(=O)(=O)N1CCN(c2ccc([N+](=O)[O-])cc2)CC1	-105.7	-77.6	.	.	.	.
Cc1nc(N2CCN(c3ccccn3)CC2)c2c(C)c(C(=O)Nc3ccc(Cl)cc3)sc2n1	.	.	.	.	.	.
Cc1ccc(N2C(=O)NC(NS(=O)(=O)c3ccc(Cl)cc3)(C(F)(F)F)C2=O)cc1C (configuration not stated)	/	/	.	.	.	.
CNC(=S)N/N=C(\C)c1ccc(C(C)(C)C)cc1	.	.	.	.	.	.
O=C(Cc1cccs1)NC1C(=O)N2C(C(=O)[O-])=C(C[n+]3ccccc3)CSC12 (configuration not stated)	/	/	/	11µM	.	/
CCC1CCc2sc(C(=O)NCC(c3ccccc3OC)N3CCCC3)cc2C1 (configuration not stated)	.	.	5.01µM	.	.	?
O=C(CN1CCN(Cc2cccc(F)c2)CC1)Nc1ccccc1F	.	.	?	.	.	.
COc1cccc(CNC(=O)CCCn2c(=O)c3cccn3c3ccc(F)cc32)c1OC	/	/	.	.	/	.
CCOC(=O)c1c(C)c(C(=O)NCCc2ccc(OC)cc2)c(C)n1C	/	/	.	.	.	.
Cc1ccc2c(CNC3CCC(C)CC3)c(C(=O)O)n(Cc3cccc(F)c3)c2c1 (configuration not stated)	/	/	.	.	/	.
Cc1ccc(C(=O)N2CCN(c3ccc(NC(=O)c4ccc(Br)o4)cc3)CC2)cc1	-83.1	.	.	.	.	.
COC(=O)C1=C(C)N=C2SC(C#N)=C(N)N2C1c1ccc(OCc2ccccc2)cc1 (configuration not stated)	.	.	5µM	.	.	.
CCOC(=O)c1cnc(SCC(=O)c2ccc(C)cc2)nc1N	.	.	.	.	.	.
COc1ccc(S(=O)(=O)N(C)C)cc1NC(=O)Cc1cccs1	.	.	.	.	.	.

From PubChem
